# Experimental data from publication PMC11062922 (Nature Chemical Biology, 2023).
# Read-outs that look alike come from different tables or passages of the source.
# How the values were obtained:
# PRKD3 = settings: read-out: apparent Kd, n = 1
# Q6ZSR9 = Q6ZSR9 (human, UniProt Q6ZSR9); settings: read-out: apparent Kd, n = 1
# Q6ZSR9, sequence (Q6ZSR9 whole entry, looked up): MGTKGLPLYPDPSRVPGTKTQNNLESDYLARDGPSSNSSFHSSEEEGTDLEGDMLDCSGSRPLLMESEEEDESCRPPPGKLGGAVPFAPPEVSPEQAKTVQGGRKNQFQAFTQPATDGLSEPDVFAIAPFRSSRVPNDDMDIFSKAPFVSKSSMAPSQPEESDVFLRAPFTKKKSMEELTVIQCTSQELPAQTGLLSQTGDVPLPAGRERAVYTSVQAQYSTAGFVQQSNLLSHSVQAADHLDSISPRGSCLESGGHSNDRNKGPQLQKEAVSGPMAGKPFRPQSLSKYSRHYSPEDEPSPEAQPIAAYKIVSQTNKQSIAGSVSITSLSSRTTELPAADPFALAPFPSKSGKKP
substance,measurement,setting,value
Lestaurtinib,potency estimated from few doses,"PRKD3; compound concentrations:100 nM and 1000 nM (sheet 'Lestaurtinib' of Supplementary Table 1),run:Lestaurtinib_02766_R2,Plate:MR027",74.6 nM
same,potency estimated from few doses,"PRKD3; compound concentrations:100 nM and 1000 nM (sheet 'Lestaurtinib' of Supplementary Table 1),run:Lestaurtinib_02768_R3,Plate:MR028",59.1 nM
same,potency estimated from few doses,"PRKD3; compound concentrations:100 nM and 1000 nM (sheet 'Lestaurtinib' of Supplementary Table 1),run:Lestaurtinib_02795_R2,Plate:MR022",79.8 nM
same,potency estimated from few doses,"PRKD3; compound concentrations:100 nM and 1000 nM (sheet 'Lestaurtinib' of Supplementary Table 1),run:Lestaurtinib_02802_R1,Plate:MR029",83.1 nM
same,potency estimated from few doses,"PRKD3; compound concentrations:100 nM and 1000 nM (sheet 'Lestaurtinib' of Supplementary Table 1),run:Lestaurtinib_02802_R3,Plate:MR029",82.7 nM
same,potency estimated from few doses,"PRKD3; compound concentrations:100 nM and 1000 nM (sheet 'Lestaurtinib' of Supplementary Table 1),run:Lestaurtinib_02896_R1,Plate:MR030",61.8 nM
same,potency estimated from few doses,"PRKD3; compound concentrations:100 nM and 1000 nM (sheet 'Lestaurtinib' of Supplementary Table 1),run:Lestaurtinib_02896_R2,Plate:MR030",80.6 nM
same,potency estimated from few doses,"PRKD3; compound concentrations:100 nM and 1000 nM (sheet 'Lestaurtinib' of Supplementary Table 1),run:Lestaurtinib_02896_R3,Plate:MR030",92.2 nM
same,potency estimated from few doses,"PRKD3; compound concentrations:100 nM and 1000 nM (sheet 'Lestaurtinib' of Supplementary Table 1),run:Lestaurtinib_03172_R3,Plate:MR031",90.1 nM
same,potency estimated from few doses,"PRKD3; compound concentrations:100 nM and 1000 nM (sheet 'Lestaurtinib' of Supplementary Table 1),run:Lestaurtinib_03252_R1,Plate:MR032",43.4 nM
same,potency estimated from few doses,"PRKD3; compound concentrations:100 nM and 1000 nM (sheet 'Lestaurtinib' of Supplementary Table 1),run:Lestaurtinib_03252_R2,Plate:MR032",30.6 nM
same,potency estimated from few doses,"PRKD3; compound concentrations:100 nM and 1000 nM (sheet 'Lestaurtinib' of Supplementary Table 1),run:Lestaurtinib_03260_R2,Plate:MR033",96.7 nM
same,potency estimated from few doses,"PRKD3; compound concentrations:100 nM and 1000 nM (sheet 'Lestaurtinib' of Supplementary Table 1),run:Lestaurtinib_03260_R3,Plate:MR033",91.2 nM
same,potency estimated from few doses,"Q6ZSR9; compound concentrations:100 nM and 1000 nM (sheet 'Lestaurtinib' of Supplementary Table 1),run:Lestaurtinib_02339_R1,Plate:MR001",78.9 nM
same,potency estimated from few doses,"Q6ZSR9; compound concentrations:100 nM and 1000 nM (sheet 'Lestaurtinib' of Supplementary Table 1),run:Lestaurtinib_02339_R3,Plate:MR001",48.8 nM
same,potency estimated from few doses,"Q6ZSR9; compound concentrations:100 nM and 1000 nM (sheet 'Lestaurtinib' of Supplementary Table 1),run:Lestaurtinib_02364_R1,Plate:MR002",68.5 nM
same,potency estimated from few doses,"Q6ZSR9; compound concentrations:100 nM and 1000 nM (sheet 'Lestaurtinib' of Supplementary Table 1),run:Lestaurtinib_02364_R2,Plate:MR002",68.1 nM
same,potency estimated from few doses,"Q6ZSR9; compound concentrations:100 nM and 1000 nM (sheet 'Lestaurtinib' of Supplementary Table 1),run:Lestaurtinib_02364_R3,Plate:MR002",78.6 nM
same,potency estimated from few doses,"Q6ZSR9; compound concentrations:100 nM and 1000 nM (sheet 'Lestaurtinib' of Supplementary Table 1),run:Lestaurtinib_02367_R1,Plate:MR003",62.7 nM
same,potency estimated from few doses,"Q6ZSR9; compound concentrations:100 nM and 1000 nM (sheet 'Lestaurtinib' of Supplementary Table 1),run:Lestaurtinib_02367_R2,Plate:MR003",66.7 nM
same,potency estimated from few doses,"Q6ZSR9; compound concentrations:100 nM and 1000 nM (sheet 'Lestaurtinib' of Supplementary Table 1),run:Lestaurtinib_02367_R3,Plate:MR003",78.8 nM
same,potency estimated from few doses,"Q6ZSR9; compound concentrations:100 nM and 1000 nM (sheet 'Lestaurtinib' of Supplementary Table 1),run:Lestaurtinib_02381_R1,Plate:MR004",69.4 nM
same,potency estimated from few doses,"Q6ZSR9; compound concentrations:100 nM and 1000 nM (sheet 'Lestaurtinib' of Supplementary Table 1),run:Lestaurtinib_02381_R2,Plate:MR004",64.6 nM
same,potency estimated from few doses,"Q6ZSR9; compound concentrations:100 nM and 1000 nM (sheet 'Lestaurtinib' of Supplementary Table 1),run:Lestaurtinib_02407_R1,Plate:MR005",62.3 nM
same,potency estimated from few doses,"Q6ZSR9; compound concentrations:100 nM and 1000 nM (sheet 'Lestaurtinib' of Supplementary Table 1),run:Lestaurtinib_02407_R2,Plate:MR005",71.9 nM
same,potency estimated from few doses,"Q6ZSR9; compound concentrations:100 nM and 1000 nM (sheet 'Lestaurtinib' of Supplementary Table 1),run:Lestaurtinib_02407_R3,Plate:MR005",68.5 nM
same,potency estimated from few doses,"Q6ZSR9; compound concentrations:100 nM and 1000 nM (sheet 'Lestaurtinib' of Supplementary Table 1),run:Lestaurtinib_02422_R1,Plate:MR006",72.4 nM
same,potency estimated from few doses,"Q6ZSR9; compound concentrations:100 nM and 1000 nM (sheet 'Lestaurtinib' of Supplementary Table 1),run:Lestaurtinib_02422_R2,Plate:MR006",20.6 nM
same,potency estimated from few doses,"Q6ZSR9; compound concentrations:100 nM and 1000 nM (sheet 'Lestaurtinib' of Supplementary Table 1),run:Lestaurtinib_02437_R2,Plate:MR007",55.6 nM
same,potency estimated from few doses,"Q6ZSR9; compound concentrations:100 nM and 1000 nM (sheet 'Lestaurtinib' of Supplementary Table 1),run:Lestaurtinib_02437_R3,Plate:MR007",9.66 nM
same,potency estimated from few doses,"Q6ZSR9; compound concentrations:100 nM and 1000 nM (sheet 'Lestaurtinib' of Supplementary Table 1),run:Lestaurtinib_02438_R3,Plate:MR008",74.8 nM
same,potency estimated from few doses,"Q6ZSR9; compound concentrations:100 nM and 1000 nM (sheet 'Lestaurtinib' of Supplementary Table 1),run:Lestaurtinib_02443_R1,Plate:MR009",51.6 nM
same,potency estimated from few doses,"Q6ZSR9; compound concentrations:100 nM and 1000 nM (sheet 'Lestaurtinib' of Supplementary Table 1),run:Lestaurtinib_02443_R2,Plate:MR009",62.7 nM
same,potency estimated from few doses,"Q6ZSR9; compound concentrations:100 nM and 1000 nM (sheet 'Lestaurtinib' of Supplementary Table 1),run:Lestaurtinib_02443_R3,Plate:MR009",77.8 nM
same,potency estimated from few doses,"Q6ZSR9; compound concentrations:100 nM and 1000 nM (sheet 'Lestaurtinib' of Supplementary Table 1),run:Lestaurtinib_02473_R1,Plate:MR010",78.4 nM
same,potency estimated from few doses,"Q6ZSR9; compound concentrations:100 nM and 1000 nM (sheet 'Lestaurtinib' of Supplementary Table 1),run:Lestaurtinib_02473_R2,Plate:MR010",61 nM
same,potency estimated from few doses,"Q6ZSR9; compound concentrations:100 nM and 1000 nM (sheet 'Lestaurtinib' of Supplementary Table 1),run:Lestaurtinib_02473_R3,Plate:MR010",35.7 nM
same,potency estimated from few doses,"Q6ZSR9; compound concentrations:100 nM and 1000 nM (sheet 'Lestaurtinib' of Supplementary Table 1),run:Lestaurtinib_02482_R2,Plate:MR011",76.6 nM
same,potency estimated from few doses,"Q6ZSR9; compound concentrations:100 nM and 1000 nM (sheet 'Lestaurtinib' of Supplementary Table 1),run:Lestaurtinib_02482_R3,Plate:MR011",65.6 nM
same,potency estimated from few doses,"Q6ZSR9; compound concentrations:100 nM and 1000 nM (sheet 'Lestaurtinib' of Supplementary Table 1),run:Lestaurtinib_02487_R1,Plate:MR012",71.7 nM
same,potency estimated from few doses,"Q6ZSR9; compound concentrations:100 nM and 1000 nM (sheet 'Lestaurtinib' of Supplementary Table 1),run:Lestaurtinib_02487_R2,Plate:MR012",66.6 nM
same,potency estimated from few doses,"Q6ZSR9; compound concentrations:100 nM and 1000 nM (sheet 'Lestaurtinib' of Supplementary Table 1),run:Lestaurtinib_02487_R3,Plate:MR012",81.2 nM
same,potency estimated from few doses,"Q6ZSR9; compound concentrations:100 nM and 1000 nM (sheet 'Lestaurtinib' of Supplementary Table 1),run:Lestaurtinib_02496_R1,Plate:MR013",65.5 nM
same,potency estimated from few doses,"Q6ZSR9; compound concentrations:100 nM and 1000 nM (sheet 'Lestaurtinib' of Supplementary Table 1),run:Lestaurtinib_02496_R2,Plate:MR013",59.5 nM
same,potency estimated from few doses,"Q6ZSR9; compound concentrations:100 nM and 1000 nM (sheet 'Lestaurtinib' of Supplementary Table 1),run:Lestaurtinib_02496_R3,Plate:MR013",66.8 nM
same,potency estimated from few doses,"Q6ZSR9; compound concentrations:100 nM and 1000 nM (sheet 'Lestaurtinib' of Supplementary Table 1),run:Lestaurtinib_02566_R2,Plate:MR014",55.7 nM
same,potency estimated from few doses,"Q6ZSR9; compound concentrations:100 nM and 1000 nM (sheet 'Lestaurtinib' of Supplementary Table 1),run:Lestaurtinib_02566_R3,Plate:MR014",80.5 nM
